The campaign covered roughly 100,000 compounds. About 620 (0.62%) were called active. The full list was thinned out, with actives kept by preference. Unmarked numbers belong to inactive results. How the source made its calls: active means z-score of 3 or more in at least 2 runs; inactive means the rest.
Experiment: TAR RNA-Tat peptide displacers, HIV-1, primary screen, biochemical, FRET, FAM/TAMRA-labeled Tat (AID 1259389)
Conditions: HIV-1 TAR RNA, Tat peptide displacement FRET; stronger effect = higher value

Structure (SMILES)	z-score
O=C(NC1CCCC1)c1ccc2c(=O)[nH]c3c(C(=O)NCC4CCCO4)sc(=S)n3c2c1 (stereo not drawn)	9.34
O=C(CSc1ccc(-c2ccccn2)nn1)Nc1ccccc1	2.09
Cc1cccc(Nc2nc(-c3ccccc3)cs2)n1	1.14
O=c1[nH]c(-c2cccc(Cl)c2)nc2c1Cc1cc(F)ccc1O2	1.31
CCc1ccc(Nc2nn3c(=O)c4cc5c(cc4nc3s2)OCO5)cc1	3.98
CCCSc1ncc(CO)n1Cc1ccccc1	1.26
CCOCc1nc(N2CCOCC2)sc1C(=O)NCc1ccco1	1.59
Cc1nc2c3cccnc3nn2c(C)c1CCC(=O)NC1CCCCC1	0.03
CN1CCN(c2cc(NCCCC(=O)O)c3c4c(onc24)-c2ccccc2C3=O)CC1	1.94
Cc1ccc(Nc2nc(NCc3ccco3)nc3c2cnn3C)c(C)c1	3.66 (active)
Cc1[nH]c2ccccc2c1C(=O)C(=O)N(C)c1ccccc1	-0.5
O=C(Cn1c(=O)sc2ccccc21)NCCC1=CCCCC1	0.76
Cc1nn(C)c(C)c1CNC(=O)Cn1c(-c2cccs2)cc2cc(Cl)ccc21	0.84
O=C(CSc1nnc(-c2ccco2)c(-c2ccco2)n1)Nc1ccc(Br)cc1	24.6 (active)
CCCCn1c(=O)[nH]c(=O)c2sc(N)nc21	0.78
CCCOC(=O)C1=C(C)Nc2nnnn2C1c1cc(Br)ccc1OC (stereo not drawn)	-6.75
CC1CCC(NC(=O)C2(C)Cn3c(cc4occc43)C(=O)N2c2ccc(Cl)cc2)CC1 (stereo not drawn)	5.26 (active)
COc1cc(NC(=O)NCC2CCCO2)cc2sc(NS(=O)(=O)c3ccccc3)nc12 (stereo not drawn)	0.36
CSc1cccc(NC(=O)CSc2nnc(C)n3c2cc2oc(C)cc23)c1	0.7
Cc1cccc(C)c1OCc1cc(=O)n2nc(-c3ccco3)sc2n1	36.5 (active)
Cc1ccc(-c2ncnc3c(C#N)c4ccccn4c23)cc1	2.39
COc1cccc(C2CC(=O)N3CN(c4ccc(Br)cc4)CSC3=C2C#N)c1 (stereo not drawn)	-2.72
O=C1c2ccccc2C(Nc2ccc(F)cc2F)N1c1ccccn1 (stereo not drawn)	2.34
O=C1CSc2ccc(S(=O)(=O)NCc3ccccc3)cc2N1	0.46
CCNc1nc(NCCN(C)C)nc2c1cnn2C	1.49

Structure (SMILES)	z-score
O=c1[nH]c(SCc2ccccc2)nnc1-c1ccccc1	-0.2
CCNC(=O)C1=CC(c2cccs2)=NS(=O)(=O)N1C	1.38
Cc1cccc(NS(=O)(=O)c2ccc(-c3ccc(=O)[nH]n3)o2)c1C	0.96
COc1cc(Br)c(CCn2c(=O)[nH]c(=O)c3sc(N)nc32)cc1OC	28.5 (active)
CCOC(=O)c1[nH]c(C)c(C(=O)NC2CCCC(C)C2C)c1C (stereo not drawn)	0.78
C=CCN(Cc1nc(-c2cccc(C)c2)no1)S(=O)(=O)c1ccccc1	1.74
O=C(Nc1nc2nc(-c3ccccc3)cc(=O)n2[nH]1)C1CCCCC1	0.88
CC(C)OCCCNc1c(-c2ccc(C(C)C)cc2)c(=O)c1=O	10.9 (active)
Nc1cc(=O)nc(SCc2ccccc2)n1Cc1ccco1	0.7
CCCS(=O)(=O)Nc1cccc(-c2cn3ccsc3n2)c1	15.9 (active)
COC(=O)c1ccc(N2CSC3=C(C#N)C(c4ccc(Cl)cc4)CC(=O)N3C2)cc1 (stereo not drawn)	-0.23
COc1ncnc2sc(C(=O)O)c(C)c12	1.15
Cc1ccc(-c2nnc3sc(-c4ccccn4)nn23)cc1	1.2
Cc1c(C(=O)N2CCOCC2)oc2c1-c1nn(CC(=O)NC3CCCc4ccccc43)cc1CC2 (stereo not drawn)	3.05
CC1CCC(NC(=O)C2(C)Cn3c(cc4occc43)C(=O)N2CCN(C)C2CCCCC2)CC1 (stereo not drawn)	0.99
CSc1cccc(N2CC(c3nc4ccccc4n3CCN3CCOCC3)CC2=O)c1 (stereo not drawn)	1.11
CC1Sc2ccc(S(=O)(=O)N(C)c3ccc(Br)cc3)cc2NC1=O (stereo not drawn)	1.17
COc1cc(C2OC(c3ccc(Br)cc3)=NN2C(C)=O)ccc1OC(C)=O (stereo not drawn)	1.63
Cc1ccc(-c2nc(CSCC(=O)NC3CC3)no2)cc1	0.42
CC(=O)N1N=C(c2cc(C3CC3)nc3ccccc23)OC1c1ccc(F)cc1 (stereo not drawn)	21.6 (active)
O=C(NC1CCCCC1)c1ccc(CNc2c(N3CCCC3)c(=O)c2=O)cc1	2.73
Cc1ccn2c(=O)c(C(=O)NCCCOC(C)C)c(O)nc2c1	0.76
O=C(CSc1ncc(S(=O)(=O)c2ccccc2)c(=O)[nH]1)Nc1cccc(F)c1	-1.01
CCc1nc2nc(CSc3nc4ccc(NC(=O)c5ccco5)cc4s3)cc(=O)n2[nH]1	4.94 (active)
Cc1ccsc1CCNC(=O)CCS(=O)(=O)c1ccc2c(c1)CC(C)N2C(=O)C1CC1 (stereo not drawn)	-0.02

Structure (SMILES)	z-score
CCOC(=O)c1sc(=S)n2c1[nH]c(=O)c1ccc(C(=O)OC)cc12	3.58
COc1cccc(OCc2cc(=O)n3nc(C)sc3n2)c1	-0.36
C=CCOc1ccc(C2c3c(oc4ccc(F)cc4c3=O)C(=O)N2CCOC)cc1 (stereo not drawn)	2.08
COc1cccc(-c2n[nH]c3c2C(c2cccs2)NC3=O)c1 (stereo not drawn)	0.03
CCSc1nc2c(c(=O)[nH]1)C(c1ccc(OC)c(Br)c1)CC(=O)N2 (stereo not drawn)	1.43
Cc1ccc2cc(-c3noc(CC(C)C)n3)c(=O)[nH]c2c1	-1.58
COc1ccc(-c2nnc(-c3ccccc3)o2)cc1S(=O)(=O)N1CCc2ccccc2C1	0.08
COC(=O)c1ccc2c(=O)n3nc(Nc4ccc(F)c(F)c4)sc3nc2c1	-0.18
Cc1cc2c(cc3c(=O)n(CC(=O)NC4CCCC(C)C4C)ncn32)s1 (stereo not drawn)	-0.21
C=CCNC(=O)c1sc(=S)n2c1[nH]c(=O)c1ccc(C(=O)OC)cc12	-0.19
Cc1nc2ccccc2n1CCNS(=O)(=O)c1ccc2c(c1)oc(=O)n2C	3.26 (active)
O=S(=O)(c1ccc(C2Nc3ccc(Cl)cc3C3C=CCC32)cc1)N1CCOCC1 (stereo not drawn)	-2.45
Cc1ccc2occ(C3Nc4cc(C)c(C)cc4NC4=C3C(=O)CC(C)(C)C4)c(=O)c2c1 (stereo not drawn)	0.26
COc1cc(C)c(S(=O)(=O)N2CCc3cc4cc(C)ccc4nc32)cc1C	-1.52
O=C1COc2cc(S(=O)(=O)CCC(=O)N3CCCC3)c(Cl)cc2N1	0.78
O=C(CSc1nnc(-c2cccnc2)n1-c1ccccc1)c1ccc(F)cc1	1.26
COc1ccc(-c2nc3sccn3c2Nc2ccc(Cl)cc2)cc1	0.26
O=C(c1ccccc1)c1ccc2nc(NCCCO)c3nncn3c2c1	-1.78
CCOc1cccc2c1N[C@@H](c1ccc(C(=O)O)cc1)[C@H]1CC=C[C@@H]21	21.4 (active)
CN1CCN(C(=O)Cn2ncn3cccc3c2=O)CC1	1.42
CCOc1ccc(/C=C/c2nc(C#N)c(N3CCNCC3)o2)cc1	0.65
CCN(CC)C(=O)CCc1nc(CN2CCN(S(=O)(=O)c3cccs3)CC2)no1	-6.66
COC(=O)c1cccc(N2C(=O)C3C4C=CC(CC4)C3C2=O)c1 (stereo not drawn)	-0.18
Oc1ccc(C2Nc3cccc4cccc(c34)N2)cc1	4.86 (active)
Cc1cc(-c2ccc(S(=O)(=O)N3CCc4ccccc4C3)s2)on1	0.06

Structure (SMILES)	z-score
O=C(Cn1nc(-c2ccccc2)c2cnc3cc4c(cc3c21)OCCO4)NC1CCCC1	-0.04
CCc1ccc(C2CC(=O)Nc3c2c(C)nn3-c2nc3ccccc3[nH]2)s1 (stereo not drawn)	1.63
COc1cc(C2CC(=O)N3CN(c4ccccc4)CSC3=C2C#N)ccc1O (stereo not drawn)	31.5 (active)
O=c1c(NC2CCCC2)c(-c2ccc3c(c2)CCCC3)c1=O	-0.58
CN(C)CCCNc1cc(N2CCN(c3ccccc3F)CC2)c2noc3c2c1C(=O)c1ccccc1-3	5.01 (active)
C#CCSc1nc2c(c(=O)[nH]1)C(c1ccc(OCCCC)cc1)CC(=O)N2 (stereo not drawn)	-0.97
CC1CCCCC1NC(=O)C1(C)Cn2c(cc3sccc32)C(=O)N1Cc1ccco1 (stereo not drawn)	2.7
Cn1c(=O)oc2cc(S(=O)(=O)CCC(=O)Nc3cccc(F)c3)ccc21	0.47
NC(=O)Cn1c(=O)n(Cc2ccc(Cl)cc2)c(=O)c2cccnc21	-0.39
O=C(O)c1ccc2c(=O)[nH]c3c(C(=O)NC4CCCCC4)sc(=S)n3c2c1	10.3 (active)
Cc1[nH]c2ccccc2c1C(=O)CN1CCN(C)CC1	1.46
O=C(c1cc(-c2ccccc2)n[nH]1)N1CCn2c1nc1ccccc12	0.42
Cn1cc(NC(=O)Nc2cccc(Cl)c2)c2ccccc2c1=O	-0.05
CCCNS(=O)(=O)c1ccc2c(c1)CC(C)N2C(=O)C1CC1 (stereo not drawn)	0.52
O=c1c2ccccc2nc2sc(Nc3ccc4c(c3)OCO4)nn12	18.8 (active)
Brc1ccccc1C1Nc2cccc3cccc(c23)N1	5.65 (active)
CN(C)c1ccc(NC(=O)CSc2nc(-c3ccco3)cc(C(F)(F)F)n2)cc1	0.28
CC1CCCN(C(=O)Cn2c(=O)oc3cc(S(=O)(=O)N4CCCCC4C)ccc32)C1 (stereo not drawn)	1.86
Nc1ccc(-c2cc(=O)n3[nH]cnc3n2)cc1	10.6 (active)
CCOC(=O)C1=C(C)NC2=C(C(=O)C(C(=O)OC)C(C)C2)C1c1ccc(C)s1 (stereo not drawn)	1.89
CCc1ccc(N2CCn3c2nc2c3c(=O)n(CC(=O)O)c(=O)n2C)cc1	3.43
CCN(CC)C(=O)Cn1c(-n2nc(C)cc2C)nc2c(c1=O)CCCC2	1.12
Cc1ccc(C2CC(c3cccc(C)c3)n3nc(N)nc3N2)cc1 (stereo not drawn)	0.73

From PubChem BioAssay AID1259389 (Center for Chemical Genomics, University of Michigan, 2018)
